The values below come from PubChem BioAssay AID485344 (National Center for Advancing Translational Sciences (NCATS), 2010).

The campaign covered roughly 340,000 compounds. About 6,900 (2%) were called active. Rule as the data show it: active = inhibition above about 30%; inactive = below that, where a call was filed. The entries come from a sample that favours actives as a whole.

Chain of D(2) dopamine receptor (Homo sapiens) (P14416 whole entry, looked up): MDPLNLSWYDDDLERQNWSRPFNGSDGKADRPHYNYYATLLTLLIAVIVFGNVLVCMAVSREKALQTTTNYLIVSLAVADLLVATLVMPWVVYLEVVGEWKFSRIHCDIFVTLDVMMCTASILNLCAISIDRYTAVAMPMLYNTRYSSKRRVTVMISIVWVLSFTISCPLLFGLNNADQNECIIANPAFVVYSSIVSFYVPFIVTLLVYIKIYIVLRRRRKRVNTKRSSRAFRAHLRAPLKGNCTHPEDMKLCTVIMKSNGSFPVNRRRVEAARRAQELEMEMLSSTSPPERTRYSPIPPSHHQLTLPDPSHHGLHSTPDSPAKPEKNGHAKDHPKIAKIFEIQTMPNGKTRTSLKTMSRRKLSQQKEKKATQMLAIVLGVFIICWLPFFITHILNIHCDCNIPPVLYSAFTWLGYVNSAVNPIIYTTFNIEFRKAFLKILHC

In this assay the target is D(2) dopamine receptor (Homo sapiens) (UniProt P14416). Put plainly: HTS Assay for Allosteric Antagonists of the Human D2 Dopamine Receptor: Primary Screen for Antagonists. Also: 0% is about no effect. The conditions noted are these: HEK293 TREx D2 cells, calcium flux, dopamine EC80; at 10 µM; active compounds read high. An outline of the steps:
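Inhibition of EC80 dopamine-driven calcium flux, recorded kinetically, defines activity here; cells are a tetracycline-induced HEK293 T-REx line expressing force-coupled D2.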
Background: Calcium flux is commonly read through the fluorescence of an indicator in the cells.
As a reminder, the inhibition is the drop in the measured response relative to a control, in per cent. As to `O=C(CNC(=O)c1ccc2ccccc2c1)Nc1ncccc1O`, the inhibition is 6.52% (inactive).

As for `COc1ccc(S(=O)(=O)N(CC(=O)N/N=C/c2ccccc2C(=O)O)c2ccccc2OC)cc1`, the inhibition was 1.95% (inactive).

In the case of `Cc1c(C(=O)NNC(=O)c2ccncc2)oc2ccccc12`, the inhibition is 13.9% (inactive).

For the compound `O=C(C1CC(=O)N(C2CCCC2)C1)N1CCN(c2cccc(C(F)(F)F)c2)CC1` (stereo not given), the inhibition was 11.8% (inactive).

Consider `CCOC(=O)c1sc(NC(=O)C2CSC3(C)CCC(=O)N23)nc1C` (stereo not given), for which the inhibition is -25.8% (inactive). The result for `Cc1cc(C)n2nc(C(=O)OCC(=O)N(CCC#N)c3ccc(F)cc3)nc2n1` reads -5.33% (inactive); that for `O=C(Cc1ccc(-n2c(=O)[nH]c3ccccc3c2=O)cc1)N1CCN(c2cccc(Cl)c2)CC1`, 11.5% (inactive); that for `Cc1ccc2nc(-c3ccncc3)cc(C(=O)Nc3ccncc3)c2c1`, -15.6% (inactive). The result for `Cc1ccccc1N1CCN(CCCOc2ccc3c(C)cc(=O)oc3c2)CC1` reads 109% (active); that for `COc1ccc(-c2nn(-c3ccccc3)cc2C(=O)Nc2nc(CC(C)=O)ns2)cc1`, 13.1% (inactive). The result for `CC(=O)c1cnc(-c2ccccc2)s1` reads -11.4% (inactive).

On to `O=C(CCNC(=O)c1ccc(Cl)cc1)NC1CCCc2ccccc21` (stereo not given), for which the inhibition is -3.04% (inactive). The same measure for `Cc1ccc(C(=O)OC(C)CN2CCOCC2)cc1` (stereo not given): 12.8% (inactive). The result for `CCCCN(CC(=O)NC(C)(C)C)C(=O)C(=O)Nc1ccc2c(c1)OCCO2` reads 64.1% (active).

In the case of `COc1cc(F)c(C2=CC(=O)CC(C)(C)C2)cc1F`, the inhibition was -9.82% (inactive). The result for `CC(C)(COC(=O)Nc1ccccc1)COC(=O)Nc1ccccc1` reads -9.72% (inactive). As to `O=C(NCc1ccncc1)c1cccc(NS(=O)(=O)c2ccc(F)c(F)c2)c1`, the inhibition was 26.4% (inactive).

In the case of `COc1ccccc1Nc1nnc(SC(C)C(=O)NC2CC2)s1` (stereo not given), the inhibition was -7.77% (inactive). In the case of `N#Cc1ccc(C2=CC(=O)C[C@H](c3ccc(Cl)cc3)C2)cc1`, the inhibition was -1.65% (inactive). Regarding `Cc1ccccc1C(=O)NC(=S)NC1CC1`, the inhibition is 31.1% (active). The result for `COc1ccc(Cl)cc1NC(=O)NC(C)C(C)(C)C` (stereo not given) reads 34.2% (active); that for `CCn1c(SCC(=O)NNC(=O)c2ccc(OC)cc2)nnc1C(C)C`, -19.3% (inactive); that for `Cn1c(C(=O)NCCN2CCc3ccccc3C2)cc2c(=O)[nH]c3ccccc3c21`, 32.3% (active). `CC(C)Cc1nnc(NC(=O)CCNC(=O)c2ccccc2Cl)s1`: the inhibition was -3.78% (inactive). On to `O=C(CN1CCN(S(=O)(=O)c2ccc(Cl)s2)CC1)N1CCCCC1`, for which the inhibition was -11.9% (inactive). The same measure for `O=C(CNS(=O)(=O)c1ccccc1)N1CCN(C(=O)c2ccco2)CC1`: -2.75% (inactive). As to `Cc1c(NC(=O)CN2C(=O)C(=O)N(Cc3ccccc3)C2=O)c(=O)n(-c2ccccc2)n1C`, the inhibition was -13.5% (inactive). As for `Cc1cccc(OCC(O)CN2CCN(CCN3C(=O)c4cccc5cccc(c45)C3=O)CC2)c1C` (stereo not given), the inhibition was -17.4% (inactive). The result for `Nc1nnc(SCCN2C(=O)c3ccccc3S2(=O)=O)s1` reads 49.1% (active). The same measure for `CN(CC(=O)NC1CCCCC1)S(=O)(=O)c1ccc(Br)s1`: 3.02% (inactive); for `CCOC(=O)CCCN1CC(O)=C(c2nc3ccccc3s2)C1=N`: 15.9% (inactive); for `CCOc1ccc(NC(=O)CN(C)C(=O)CSc2ccccc2)cc1OCC`: 13.7% (inactive). The same measure for `O=C(CCNC(=O)c1ccc(Br)cc1)NCCCc1ccccc1`: 34.2% (active); for `COc1ccc2c(C)cc(SCC(=O)NCC3CCCO3)nc2c1` (stereo not given): 0.454% (inactive). Consider `Cc1cc(Br)ccc1NC(=O)CN(C)C(=O)CN1C(=O)NC2(CCCC2)C1=O`, for which the inhibition is 7.4% (inactive). The result for `CS(=O)(=O)c1ccc(Cl)c(NC(=O)COC(=O)c2ncc(Cl)c(Cl)c2Cl)c1` reads -16.5% (inactive); that for `O=C(COC(=O)C1CC2CCCC(C1)C2=O)NC(=O)c1ccccc1` (stereo not given), -17.3% (inactive); that for `Cc1ccc(C(C)C)cc1OCCN1CCCC1`, -14.6% (inactive). The same measure for `CCS(=O)(=O)Nc1cccc(-c2cc(-c3ccccc3)c3cc(C)ccc3n2)c1`: 30.3% (active); for `N[C@@H](Cc1ccccc1)C(=O)N1CCOCC1`: -3.78% (inactive).
